Activity calls are given as the source filed them. Unless noted, how the calls were made is not given here.

Test [1] relates to Wnt5a (protein binding on small-molecule microarray). Put plainly: Wnt5a binders on small-molecule microarray, primary screen, biophysical, 635/667 nm fluorescence (AID 1142).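 Further: fluorescence read at 667 nm with signal to noise per printed feature.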 The conditions noted are these: 635 nm fluorescence, higher = more signal.
A short description of test [2]: cell viability in Huh7 cells, primary screen, cytotoxicity control for HCV replication inhibitor project, CellTiter-Glo luminescence, basal, 48 h (AID 1143).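 Further: Huh7 hepatoma cells carrying a hepatitis C replication reporter with no stimulus; test concentration not given here.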 The conditions noted are these: Huh7 HCV replicon, higher = more signal, called active from +8 up or from −8 down. (In ATP-based viability assays light output follows the ATP content of the culture.)
Test [3] can be described thus: P. aeruginosa biofilm formation inhibitors, primary screen, PAO1 strain, BacTiter-Glo luminescence, LB-PBS (AID 1144). The following applies: 12 h, higher = more signal.
Test [4] is described as follows: CREB reporter modulators without forskolin, primary screen, cell-based, PC12, CRE-LacZ reporter, unstimulated (AID 1145). The conditions noted are these: no forskolin, luminescence, 4.5 h, higher = more signal, called active from +8 up or from −8 down.
Test [5] can be described thus: CREB reporter modulators under forskolin, primary screen, cell-based, PC12, CRE-LacZ reporter, forskolin-stimulated (AID 1146).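 Further: PC12 cells with 6xCRE LacZ reporter stimulated by forskolin 10 µM; beta-galactosidase reporter signal reflecting CREB driven transcription.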 The conditions noted are these: luminescence, 4.5 h, higher = more signal, called active from +8 up or from −8 down.
Test [6] deals with Streptavidin (Streptomyces avidinii) (UniProt P22629). Description: streptavidin binders on small-molecule microarray, primary screen, artefact control for SMM compound annotation, biophysical, 635/667 nm fluorescence (AID 1147).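 Further: signal reflects streptavidin binding to arrayed compounds as a control protein.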 The following applies: streptavidin binding, higher = more signal.
Streptavidin (Streptomyces avidinii), sequence (P22629 whole entry, looked up): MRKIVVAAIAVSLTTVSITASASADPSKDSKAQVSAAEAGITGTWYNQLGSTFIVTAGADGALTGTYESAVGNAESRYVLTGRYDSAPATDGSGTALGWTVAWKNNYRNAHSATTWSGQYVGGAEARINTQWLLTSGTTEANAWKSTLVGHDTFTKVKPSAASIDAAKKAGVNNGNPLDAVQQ
A short description of test [7]: small-molecule binders of probe aInhba, primary screen, biochemical, small-molecule microarray, 635/667 nm fluorescence (AID 1148).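 Further: score merges 667nm spot fluorescence with signal-to-noise for antibody binding to printed compounds.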 The conditions noted are these: higher = more signal.
The target in test [8] is Torsin-1A (Homo sapiens) (UniProt O14656). Description: torsin A binders from cell lysate, primary screen, small-molecule microarray, wild-type, 635/667 nm (AID 1149). The conditions noted are these: COS7 hTOR1A-WT lysate, 635 nm fluorescence, higher = more signal.
Torsin-1A (Homo sapiens), sequence (O14656 whole entry, looked up): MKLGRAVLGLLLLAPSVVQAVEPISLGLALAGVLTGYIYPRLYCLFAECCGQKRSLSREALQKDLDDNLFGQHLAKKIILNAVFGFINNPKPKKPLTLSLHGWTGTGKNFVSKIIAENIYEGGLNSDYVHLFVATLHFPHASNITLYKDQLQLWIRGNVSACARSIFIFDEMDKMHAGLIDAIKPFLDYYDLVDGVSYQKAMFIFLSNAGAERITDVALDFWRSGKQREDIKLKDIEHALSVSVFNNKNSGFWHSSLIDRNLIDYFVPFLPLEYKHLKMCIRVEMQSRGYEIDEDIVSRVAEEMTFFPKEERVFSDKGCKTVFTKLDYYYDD
Test [9] shares this target. Put plainly: small-molecule binders of mutant TOR1A in lysate, primary screen, cell lysate, small-molecule microarray, COS7 lysate, 635/667 nm fluorescence (AID 1150).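 Further: score pools 667 nm emission and signal to noise measuring lysate protein binding.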 The conditions noted are these: COS7 hTOR1A mutant lysate, 635 nm fluorescence, higher = more signal.
In test [10] the test system is Sonic hedgehog protein (Shh). Description: small-molecule binders of Shh protein, primary screen, biochemical, small-molecule microarray, 635/667 nm fluorescence (AID 1151).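 Further: Shh protein binding to compounds spotted on small-molecule microarray slides; score combines spot fluorescence intensity with signal-to-noise across triplicate slides.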 The following applies: small-molecule microarray binding, 635 nm fluorescence; higher = more signal.
A short description of test [11]: E. coli DRC41 culture turbidity changes, primary screen, E. coli filamentation inducer project, strain DRC41, OD650, 48 h (AID 1152).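 Further: E. coli MC1000 strain DRC41 lacking acrAB efflux pump and sulA.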 The conditions noted are these: E. coli DRC41 (acrAB sulA), higher = more signal, called active from +8 up or from −8 down.
The nature of test [12]: small-molecule binders of probe aLefty1, primary screen, biochemical, small-molecule microarray, 635/667 nm fluorescence (AID 1153).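 Further: score merges spot fluorescence with signal-to-noise ratio from the scanned slide images.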 The following applies: higher = more signal.
A short description of test [13]: PSAC antagonists in infected red cells, primary screen, cell-based, P. falciparum Indochina, OD700, 1 h (AID 1154). The conditions noted are these: P. falciparum Indochina infected RBC osmotic lysis, higher = more signal, called active from +8 up or from −8 down.
A short description of test [14]: PSAC antagonists in infected red cells, primary screen, cell-based, P. falciparum Indochina, OD700, 2 h (AID 1155).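 Further: lysis reports solute entry through the parasite surface anion channel PSAC; channel blockers reduce lysis of infected cells.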 The conditions noted are these: P. falciparum Indochina infected erythrocytes, osmotic lysis OD700; higher = more signal, called active from +8 up or from −8 down.
The nature of test [15]: osmotic lysis modulators in infected erythrocytes, primary screen, PSAC antagonist project, cell-based, P. falciparum Indochina, OD700, 3 h (AID 1156). The following applies: higher = more signal, called active from +8 up or from −8 down.
The nature of test [16]: PSAC antagonists in infected red cells, primary screen, cell-based, P. falciparum Indochina, OD700, 18 h (AID 1157). The following applies: P. falciparum Indochina infected erythrocytes, osmotic lysis OD700, 18 h; higher = more signal, called active from +8 up or from −8 down.
A short description of test [17]: modulators of S6 phosphorylation in cells, primary screen, cell-based, A549, cytoblot, luminescence, serum-stimulated (AID 1158).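 Further: serum-stimulated A549 lung adenocarcinoma cells; signal is phosphorylated S6 detected by cytoblot immunostaining with HRP secondary.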 The following applies: A549 phospho-S6 cytoblot, 5 h, higher = more signal.
Test [18] deals with NADPH oxidase 2 (Homo sapiens) (UniProt P04839). Put plainly: NOX2-dependent H2O2 signal modulators, primary screen, NOX inhibitor project, cell-based, HEK293-NOX2, PMA-stimulated, Amplex Red fluorescence (AID 1159). Further: test concentration not given here. The following applies: 45 min, higher = more signal, called active from +8 up or from −8 down.
NADPH oxidase 2 (Homo sapiens), sequence (P04839 whole entry, looked up): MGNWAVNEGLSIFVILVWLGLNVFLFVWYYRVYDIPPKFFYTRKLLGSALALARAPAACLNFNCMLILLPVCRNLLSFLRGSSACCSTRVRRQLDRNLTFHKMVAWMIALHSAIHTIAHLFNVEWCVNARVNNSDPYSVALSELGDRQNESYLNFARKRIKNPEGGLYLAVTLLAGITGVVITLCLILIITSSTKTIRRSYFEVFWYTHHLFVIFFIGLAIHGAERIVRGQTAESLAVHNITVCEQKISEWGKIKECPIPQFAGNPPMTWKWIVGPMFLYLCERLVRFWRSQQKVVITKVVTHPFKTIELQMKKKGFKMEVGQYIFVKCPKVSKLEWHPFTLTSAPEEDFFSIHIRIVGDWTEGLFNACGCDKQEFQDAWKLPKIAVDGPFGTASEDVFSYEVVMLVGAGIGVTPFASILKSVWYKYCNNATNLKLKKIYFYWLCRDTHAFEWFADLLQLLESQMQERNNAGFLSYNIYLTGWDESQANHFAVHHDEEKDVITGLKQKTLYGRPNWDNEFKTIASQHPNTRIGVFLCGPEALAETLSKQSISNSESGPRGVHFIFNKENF
Test [19] addresses NADPH oxidase 4 (Homo sapiens) (UniProt Q9NPH5). Description: NOX4-dependent H2O2 signal modulators, primary screen, NOX inhibitor project, cell-based, HEK293-NOX4, tetracycline-induced, Amplex Red fluorescence (AID 1160). The following applies: 45 min, higher = more signal, called active from +8 up or from −8 down.
Test [20] concerns the target NADPH oxidase 5 (Homo sapiens) (UniProt Q96PH1). Description: NOX5-dependent H2O2 signal modulators, primary screen, NOX inhibitor project, cell-based, HEK293-NOX5, Amplex Red fluorescence (AID 1161). The following applies: HEK293-NOX5, ionomycin, 45 min, higher = more signal.

NADPH oxidase 4 (Homo sapiens), sequence (Q9NPH5 whole entry, looked up): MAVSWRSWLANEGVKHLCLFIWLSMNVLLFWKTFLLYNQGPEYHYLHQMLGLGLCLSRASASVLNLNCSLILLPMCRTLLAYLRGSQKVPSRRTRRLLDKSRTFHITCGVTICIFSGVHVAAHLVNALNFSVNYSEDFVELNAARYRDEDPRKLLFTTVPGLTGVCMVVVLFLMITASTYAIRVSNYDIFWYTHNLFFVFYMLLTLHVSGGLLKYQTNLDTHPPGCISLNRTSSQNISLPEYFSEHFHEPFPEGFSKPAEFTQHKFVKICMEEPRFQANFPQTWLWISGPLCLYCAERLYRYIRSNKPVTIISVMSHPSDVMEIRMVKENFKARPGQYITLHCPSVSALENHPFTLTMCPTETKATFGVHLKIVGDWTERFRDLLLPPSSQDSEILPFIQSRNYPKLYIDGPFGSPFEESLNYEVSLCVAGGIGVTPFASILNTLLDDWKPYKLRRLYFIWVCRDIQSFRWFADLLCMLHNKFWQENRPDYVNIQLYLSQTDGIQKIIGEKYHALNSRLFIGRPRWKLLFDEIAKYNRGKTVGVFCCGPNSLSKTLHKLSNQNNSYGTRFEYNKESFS
NADPH oxidase 5 (Homo sapiens), sequence (Q96PH1 whole entry, looked up): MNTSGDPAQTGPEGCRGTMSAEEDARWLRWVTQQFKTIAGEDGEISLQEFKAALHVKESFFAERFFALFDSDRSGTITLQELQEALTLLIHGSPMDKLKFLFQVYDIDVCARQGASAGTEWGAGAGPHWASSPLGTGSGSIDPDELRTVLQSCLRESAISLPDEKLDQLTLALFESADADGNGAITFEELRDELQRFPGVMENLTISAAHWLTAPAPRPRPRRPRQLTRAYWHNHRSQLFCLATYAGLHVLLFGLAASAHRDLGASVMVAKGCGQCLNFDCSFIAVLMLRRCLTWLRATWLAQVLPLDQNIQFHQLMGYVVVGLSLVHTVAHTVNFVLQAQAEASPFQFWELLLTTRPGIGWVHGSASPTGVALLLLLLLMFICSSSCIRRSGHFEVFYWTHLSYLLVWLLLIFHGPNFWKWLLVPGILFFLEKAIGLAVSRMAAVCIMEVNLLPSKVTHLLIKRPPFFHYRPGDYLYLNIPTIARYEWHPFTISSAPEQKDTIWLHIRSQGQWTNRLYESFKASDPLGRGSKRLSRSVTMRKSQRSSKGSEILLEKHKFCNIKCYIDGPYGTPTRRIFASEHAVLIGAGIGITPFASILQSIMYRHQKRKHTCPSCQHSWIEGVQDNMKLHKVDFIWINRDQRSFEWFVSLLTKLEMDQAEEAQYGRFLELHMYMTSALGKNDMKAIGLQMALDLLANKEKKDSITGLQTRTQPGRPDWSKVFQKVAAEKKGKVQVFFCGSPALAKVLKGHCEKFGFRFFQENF

Take `CCN1C(=O)[C@H]2[C@H]3[C@H](O)[C@H](O)CC(=NOCc4ccccc4)[C@H]3CC[C@H]2C1=O`: the composite z-score is -0.0887 in test [1]; 0.201 in test [6]; -0.189 in [7]; 0.171 with Torsin-1A (Homo sapiens) [8]; 0.46 with Torsin-1A (Homo sapiens) [9]; 0.109 in test [10]. The compound also gave a composite z-score in test [12] of -0.276. In addition, the z-score in test [2] is 0.856 (inactive); in [3] it was -0.784 (inactive); in test [4], 0.25 (inactive); in test [5], -0.332 (inactive); in test [11], -0.255 (inactive); in test [13] it was 1.78 (inactive). For the same compound, the z-score in [14] was 0.012 (inactive); in [15], -0.824 (inactive); in [16] it was 0.0113 (inactive); in test [17] it was 0.9; in test [18], -0.145 (inactive); in test [19], 0.32 (inactive). This compound registered a z-score in test [20] of -0.385.

Turning to `CN(C)CCCNC(=O)[C@@H]1c2ccccc2C(=O)N(Cc2ccccc2)[C@H]1c1ccc(CO)cc1`, the composite z-score in test [1] was -0.142; in test [6], -0.844; in test [7], -0.128; with Torsin-1A (Homo sapiens) [8], -0.146; with Torsin-1A (Homo sapiens) [9], -0.725; in [10], -0.336. Further, the composite z-score in [12] is -0.163. Also, the z-score is 0.143 (inactive) in [2]; 0.596 (inactive) in test [3]; -0.295 (inactive) in [4]; -0.877 (inactive) in test [5]; 0.346 (inactive) in [11]; 2.98 (inactive) in test [13]. The z-score in test [14] is 0.604 (inactive); in test [15] it was 2.64 (inactive); in test [16] it was 0.33 (inactive); in test [17], -0.25; in test [18] it was -1.11 (inactive); in test [19] it was 1.02 (inactive). Also, the z-score in test [20] is -0.911.

On to `C#C[C@@H](CC)O[Si](C#Cc1ccc(Oc2ccccc2)cc1)(C(C)C)C(C)C`, for which the composite z-score in test [1] was 0.142; in [6] it was -0.149; in test [7] it was -0.0736; with Torsin-1A (Homo sapiens) [8], 0.293; in the test with Torsin-1A (Homo sapiens) [9], 0.321; in test [10], 0.486. The compound further showed a composite z-score in [12] of 0.0404. Further, the z-score was -0.533 (inactive) in test [2]; 0.159 (inactive) in test [3]; -0.738 (inactive) in test [4]; 0.0319 (inactive) in test [5]; -0.49 (inactive) in test [11]; 0.788 (inactive) in test [13]. The z-score in [14] was 1.4 (inactive); in test [15] it was -1.4 (inactive); in test [16] it was 0.335 (inactive); in test [17], -0.724; in test [18], 0.278 (inactive); in [19], -0.366 (inactive). Moreover, in test [20], the z-score was -1.51.

With `C=CCNC(=O)[C@H]1[C@@H]2C(=O)O[C@@H](c3ccccc3)[C@@H](c3ccccc3)N2[C@@H](c2ccc(O)cc2)[C@]12C(=O)N(C(=O)OCCOC)c1ccc(C#CC3=CCCCC3)cc12`, the composite z-score turned out to be 0.411 in test [1]; 0.841 in test [6]; 0.935 in test [7]; 0.757 in the test with Torsin-1A (Homo sapiens) [8]; 1.14 with Torsin-1A (Homo sapiens) [9]; 1.45 in [10]. Besides, the composite z-score in [12] was determined as 1.81. Besides, the z-score was -3.95 (inactive) in [2]; 0.101 (inactive) in test [3]; -0.878 (inactive) in test [4]; -0.633 (inactive) in test [5]; -0.383 (inactive) in test [11]; 1.65 (inactive) in test [13]. Besides, the z-score in test [14] is 0.929 (inactive); in test [15] it was 0.0207 (inactive); in test [16] it was 0.506 (inactive); in [17], -0.25; in test [18], 1.96 (inactive); in [19] it was -0.149 (inactive). In addition, the z-score in test [20] was found to be 1.47.

For the compound `COC(=O)[C@H](C)NC(=O)CCC1CC(OC(=O)NCc2cccc3ccccc23)CC2(CCCC(COC(=O)NCC3CCCCC3)O2)O1` (stereo not given in full), the composite z-score in test [1] was determined as 0.835; in test [6] it was 0.688; in test [7], 0.0543; with Torsin-1A (Homo sapiens) [8], 1.02; with Torsin-1A (Homo sapiens) [9], 1.05; in test [10], 1.43. This compound registered a composite z-score in test [12] of -0.325. For the same compound, the z-score was -0.426 (inactive) in test [2]; -0.803 (inactive) in [3]; 0.91 (inactive) in [4]; 1.76 (inactive) in [5]; -0.484 (inactive) in test [11]; 0.994 (inactive) in test [13]. Besides, the z-score in test [14] was -0.35 (inactive); in test [15], -0.555 (inactive); in [16] it was 0.125 (inactive); in [17], -0.444; in [18], 0.17 (inactive); in test [19] it was 0.236 (inactive). In addition, the z-score in test [20] came to 0.469.

On to `C[C@H](c1ccccc1)N1C(=O)[C@H]2[C@H]3[C@H](O)[C@H](O)CC(=O)[C@@H]3CC[C@H]2C1=O`, for which the composite z-score was 0.507 in test [1]; 0.239 in test [6]; -0.0059 in test [7]; 0.458 with Torsin-1A (Homo sapiens) [8]; 0.208 with Torsin-1A (Homo sapiens) [9]; 0.694 in test [10]. In test [12], this compound came in with a composite z-score of 0.173. Moreover, the z-score in test [2] is -1.37 (inactive); in [3], 0.00143 (inactive); in test [4] it was -0.885 (inactive); in [5], -0.997 (inactive); in test [11], -0.228 (inactive); in test [13], 0.12 (inactive). Besides, the z-score in test [14] is 0.321 (inactive); in test [15], 0.151 (inactive); in test [16], -0.12 (inactive); in test [17], -0.448; in test [18], 0.292 (inactive); in test [19] it was -0.112 (inactive). The compound also yielded a z-score in [20] of -0.092.

As to `CC(C)=NOCc1ccc(-c2cc(-c3ccccc3)no2)cc1`, the composite z-score in test [1] was 0.102; in test [6] it was 0.06; in test [7] it was -0.23; with Torsin-1A (Homo sapiens) [8], 0.299; with Torsin-1A (Homo sapiens) [9], -0.223; in test [10], 0.253. Also, in [12], the composite z-score was -0.283. The z-score is 0.517 (inactive) in test [2]; 1.5 (inactive) in test [3]; -0.797 (inactive) in [4]; 0.275 (inactive) in [5]; 0.433 (inactive) in [11]; 0.251 (inactive) in test [13]. Moreover, the z-score in [14] is 0.367 (inactive); in test [15] it was -0.201 (inactive); in test [16], -0.0729 (inactive); in test [17], 0.321; in test [18] it was -2.54 (inactive); in test [19], 0.311 (inactive). Also, the z-score in test [20] is -0.0709.

With `O=C1[C@H]2[C@H]3[C@H](O)[C@H](O)CC(=NOCc4ccccc4)[C@@H]3CC[C@H]2C(=O)N1Cc1ccccc1`, the composite z-score in [1] is -0.0408; in [6] it was 0.336; in [7], -0.128; with Torsin-1A (Homo sapiens) [8], -0.0549; with Torsin-1A (Homo sapiens) [9], 0.282; in test [10] it was 0.84. Also, the composite z-score in test [12] is -0.147. For the same compound, the z-score in test [2] is 0.0627 (inactive); in [3] it was 0.76 (inactive); in [4], 0.155 (inactive); in test [5], 0.663 (inactive); in [11], 0.569 (inactive); in test [13], 0.124 (inactive). The z-score was 0.321 (inactive) in test [14]; 0.0319 (inactive) in test [15]; 0.627 (inactive) in test [16]; -0.618 in [17]; -0.85 (inactive) in test [18]; 0.433 (inactive) in test [19]. This compound also came in with a z-score in test [20] of 0.326.

The record behind these values is PubChem BioAssay.
